Results taken from the supplement of paper PMC10981050.
Values joined by “and” are separate entries in the source; they are usually repeats but may differ in a detail not shown here. Equal values may be shown once. Where a name gives a salt, the structure may show the parent alone.

Tests used:
Test in all cases: cell viability relative to vehicle control; higher = less cytotoxic
Conditions in all cases: 10 µM
[1] = test system: K562
Outline: (§1)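 Screening covered the Selleck bioactive, kinase and epigenetic probe libraries, less identity-inconsistent compounds, on CRISPR-edited mutant clones and isogenic wild-type clones of four leukaemia lines. Cells, at 2000 per well in 50 µL medium, received a single 10 µM acoustically dispensed dose. After 48 h the supernatant was removed and CellTiter-Glo luminescence was read. Viability was analysed in Genedata Screener as percent of the on-plate vehicle control.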

[2] = test system: MARIMO
Outline: as §1

[3] = test system: MOLM14
Outline: as §1

[4] = test system: OCI-AML2
Outline: as §1

| Compound | cell viability ([1]; SRSF2 genotype: SRSF2 P95H/wt) | cell viability ([1]; SRSF2 genotype: SRSF2 wt/wt) [%] | cell viability ([2]; SRSF2 genotype: SRSF2 P95H/wt) [%] | cell viability ([2]; SRSF2 genotype: SRSF2 wt/wt) [%] | cell viability ([3]; SRSF2 genotype: SRSF2 P95H/wt) [%] | cell viability ([3]; SRSF2 genotype: SRSF2 wt/wt) [%] | cell viability ([4]; SRSF2 genotype: P95H/wt) [%] | cell viability ([4]; SRSF2 genotype: wt/wt) [%] |
| --- | --- | --- | --- | --- | --- | --- | --- | --- |
| CCc1nc(N)nc(N)c1-c1ccc(Cl)cc1 [Pyrimethamine] | 73.7% and 96.8% | 36.4 | 95.2 | 99.7 | 102 | 92.3 | 107 | 102 |
| NCCc1ccc(O)c(O)c1 [Dopamine hydrochloride (Inotropin)] | 89% and 91.3% | 93.1 | 88.6 | 103 | 80.9 | 100 | 99.9 | 105 |
| CCN1CCN(Cc2ccc(-c3cc4c(N[C@H](C)c5ccccc5)ncnc4[nH]3)cc2)CC1 | 3.36% and 7.86% | 8.31 | 52.9 | 58.4 | 12.6 | 11.8 | 13.8 | 23 |
| CC(C)(C)C(O)C(=Cc1ccc(Cl)cc1)n1cncn1 (centres undefined) [Uniconazole] | 95.8% and 99.3% | 96.5 | 92.2 | 101 | 93.9 | 105 | 93.8 | 91.2 |
| O=S(=O)(O)c1cc(O)ccc1O [Calcium Dobesilate] | 104% and 94.7% | 103 | 103 | 110 | 98.4 | 103 | 104 | 103 |
| COc1cc(Cc2cnc(N)nc2N)cc(OC)c1OC [Trimethoprim] | 102% and 101% | 94.4 | 103 | 104 | 102 | 104 | 101 | 101 |
| OC(Cn1cncn1)(Cn1cncn1)c1ccc(F)cc1F [Fluconazole] | 112% and 99.8% | 101 | 98 | 107 | 103 | 101 | 96.9 | 95.7 |
| Cc1cc(C(N)=O)ccc1-n1c(CCC(=O)O)ccc1-c1ccc(-n2ccnc2)cc1 | 101% and 109% | 108 | 105 | 98 | 105 | 108 | 109 | 124 |
| O=C(NOCCO)c1ccc2cncn2c1Nc1ccc(I)cc1F | 78.1% and 89.5% | 80.8 | 41.2 | 37 | 43.5 | 27 | 39.1 | 40.2 |
| Cc1cc(-c2ccc(CC(=O)Nc3ccc(-c4cccnc4)cc3)cc2)ccn1 | 77% and 83% | 86.9 | 81.5 | 86.3 | 103 | 102 | 74 | 78.9 |
| O=C(Nc1ccc([N+](=O)[O-])cc1O)Nc1ccccc1Br | 16.9% and 34.5% | 33.9 | 7.34 | 8.23 | 13.5 | 3.38 | 8.53 | 10.4 |
| Cc1cc(NS(=O)(=O)c2ccc(N)cc2)nc(C)n1 [sulfaisodimidine] | 103% | 112 | 106 | 101 | 106 | 106 | 112 | 102 |
| O=C1[C@H]2CCCC[C@H]2C(=O)N1CCCCN1CCN(c2nsc3ccccc23)CC1 [Perospirone hydrochloride] | 70.2% and 74% | 73.6 | 71.2 | 82.3 | 78.7 | 82.5 | 73.7 | 75.8 |
| CN1CCN(c2ccc(Nc3ncc4cc(C#N)c(=O)n(C5CCCC5)c4n3)cc2)CC1 | 79.5% and 104% | 87.8 | 60.4 | 58.4 | 17.9 | 16.4 | 21.4 | 29.1 |
| O=c1cc(-c2ccc(OC3OC(CO)C(O)C(O)C3O)cc2)oc2c(C3OC(CO)C(O)C(O)C3O)c(O)cc(O)c12 (centres undefined) [4'-O-Glucosylvitexin] | 97% and 102% | 101 | 97.3 | 91.7 | 99.6 | 99 | 97.4 | 96.8 |
| Fc1ccc([C@@H]2CCNC[C@H]2COc2ccc3c(c2)OCO3)cc1 [Paroxetine HCl] | 63.6% and 68.3% | 67.6 | 44 | 44.1 | 47.7 | 56.5 | 43 | 52.4 |
| C[C@@H]1COCCN1c1cc(C2([S@](C)(=N)=O)CC2)nc(-c2cc[nH]c3nccc2-3)n1 | 15.9% and 23.3% | 15.3 | 19.2 | 20.1 | 11.1 | 5.99 | 10.6 | 12 |
| NC(=O)c1ccc(I)c([N+](=O)[O-])c1 [Iniparib (BSI-201)] | 101% and 102% | 113 | 97.6 | 81.1 | 98.6 | 100 | 127 | 114 |
| CC(=O)Oc1cc(C(F)(F)F)ccc1C(=O)O [Triflusal] | 101% and 90.6% | 99.7 | 98.9 | 101 | 97.7 | 101 | 92.2 | 102 |

| Compound | cell viability ([1]; SRSF2 genotype: SRSF2 P95H/wt) | cell viability ([1]; SRSF2 genotype: SRSF2 wt/wt) [%] | cell viability ([2]; SRSF2 genotype: SRSF2 P95H/wt) [%] | cell viability ([2]; SRSF2 genotype: SRSF2 wt/wt) [%] | cell viability ([3]; SRSF2 genotype: SRSF2 P95H/wt) [%] | cell viability ([3]; SRSF2 genotype: SRSF2 wt/wt) [%] | cell viability ([4]; SRSF2 genotype: P95H/wt) [%] | cell viability ([4]; SRSF2 genotype: wt/wt) [%] |
| --- | --- | --- | --- | --- | --- | --- | --- | --- |
| N=C(N)Nc1ccc(C(=O)Oc2ccc3cc(C(=N)N)ccc3c2)cc1 [Nafamostat mesylate] | 90.4% and 98.9% | 89.4 | 77.2 | 76 | 94.2 | 89.4 | 83.2 | 85.1 |
| CC(=O)OCC(=O)[C@@]12OC(C)(C)O[C@@H]1C[C@H]1[C@@H]3C[C@H](F)C4=CC(=O)C=C[C@]4(C)[C@@]3(F)[C@@H](O)C[C@@]12C [Fluocinonide (Vanos)] | 100% and 105% | 108 | 110 | 106 | 107 | 94.8 | 111 | 117 |
| C[N+]1(C)[C@@H]2CC[C@H]1C[C@@H](OC(=O)C(O)c1ccccc1)C2 (some centres undefined) [Homatropine Methylbromide] | 103% and 100% | 101 | 106 | 114 | 102 | 104 | 92.9 | 105 |
| CC(C)OC(=O)C(C)(C)Oc1ccc(C(=O)c2ccc(Cl)cc2)cc1 [Fenofibrate (Tricor, Trilipix)] | 80.4% and 86.4% | 85.1 | 79.2 | 81.2 | 93.7 | 98.5 | 67.1 | 82.8 |
| CC(C)(C)C(=O)OCOP(=O)(COCCn1cnc2c(N)ncnc21)OCOC(=O)C(C)(C)C [Adefovir Dipivoxil (Preveon, Hepsera)] | 59.1% and 71.3% | 75.8 | 30.7 | 36.8 | 0.75 | 0.59 | 0.85 | 2.98 |
| C[C@@H](O[C@H]1OCCN(Cc2n[nH]c(=O)[nH]2)[C@H]1c1ccc(F)cc1)c1cc(C(F)(F)F)cc(C(F)(F)F)c1 [Aprepitant (MK-0869)] | 52.7% and 46% | 56.8 | 73 | 56.1 | 56.2 | 64.3 | 45.8 | 56.8 |
| Nc1[nH]cnc2ncnc1-2 [Adenine sulfate] | 108% and 94.6% | 99.3 | 94.7 | 103 | 93.5 | 99.7 | 102 | 112 |
| CO[C@H]1C[C@@H]2CC[C@@H](C)[C@@](O)(O2)C(=O)C(=O)N2CCCC[C@H]2C(=O)O[C@H]([C@H](C)C[C@@H]2CC[C@H](n3cnnn3)[C@H](OC)C2)CC(=O)[C@H](C)/C=C(\C)[C@@H](O)[C@@H](OC)C(=O)[C@H](C)C[C@H](C)/C=C/C=C/C=C/1C [Zotarolimus (ABT-578)] | 67.9% and 74.2% | 66.1 | 77 | 76.9 | 60.8 | 56.5 | 64.2 | 61.1 |
| CCCCC(C=O)NC(=O)C(CC(C)C)NC(=O)C(CC(C)C)NC(C)=O (centres undefined) | 1.41% and 2.62% | 1.86 | 1.3 | 1.7 | 0.23 | 0.15 | 0.23 | 1.17 |
| CO/N=C(\C(=O)N[C@@H]1C(=O)N2C(C(=O)O)=C(CSc3nnnn3C)CS[C@H]12)c1csc(N)n1 [Cefmenoxime hydrochloride] | 96.7% and 90.3% | 100 | 98.4 | 97.1 | 99.7 | 98.8 | 97.2 | 101 |
| CC(=O)O[C@@]12CO[C@@H]1C[C@H](O)[C@@]1(C)C(=O)[C@H](O)C3=C(C)[C@@H](OC(=O)[C@H](O)[C@@H](NC(=O)OC(C)(C)C)c4ccccc4)C[C@@](O)([C@@H](OC(=O)c4ccccc4)[C@H]21)C3(C)C [Docetaxel (Taxotere)] | 25.3% and 36.8% | 34.7 | 6.89 | 5.5 | 7.8 | 4.57 | 7.58 | 13.3 |
| CC(C(=O)O)c1ccc2c(c1)CC(=O)c1ccccc1S2 (centres undefined) [Zaltoprofen] | 102% and 98.4% | 97.7 | 96.8 | 103 | 99.1 | 98.8 | 94.4 | 104 |
| C=C[C@@H]1CNC(=S)O1 [Epigoitrin] | 103% and 97.6% | 101 | 91.3 | 93.1 | 101 | 99.2 | 103 | 104 |
| CC(=O)O/N=C1/C(c2c(O)[nH]c3cc(Br)ccc23)=Nc2ccccc21 [BIO-acetoxime] | 32.5% and 23.4% | 25.4 | 82.2 | 88.4 | 33.1 | 24.4 | 73.2 | 76.2 |
| Cc1cc(Nc2cc(N3CCN(C)CC3)nc(/C=C/c3ccccc3)n2)n[nH]1 [ENMD-2076 L-(+)-Tartaric acid] | 22.5% and 29.7% | 22.9 | 34.8 | 30.7 | 2.93 | 6.51 | 7.71 | 14.7 |
| Oc1ccc(-c2c(-c3ccccc3)nn3c(C(F)(F)F)cc(C(F)(F)F)nc23)cc1 | 87.4% and 87.6% | 83 | 85.7 | 93.3 | 75.9 | 86.1 | 92 | 103 |
| N/C(=N\N=C\c1ccc(Cl)cc1)N/N=C/c1ccc(Cl)cc1 [Robenidine Hydrochoride] | 70.9% and 65.6% | 67.4 | 65.7 | 67.8 | 59.2 | 65.9 | 60.2 | 73.3 |
| CC(S)C(=O)NCC(=O)O (centres undefined) [Tiopronin (Thiola)] | 111% and 110% | 104 | 105 | 105 | 100 | 105 | 100 | 112 |
| CC(C)Oc1ccc(-c2nn([C@@H](C)c3oc4ccc(F)cc4c(=O)c3-c3cccc(F)c3)c3ncnc(N)c23)cc1F | 89.1% and 94.3% | 87.6 | 84.8 | 94.9 | 77 | 71.8 | 67.4 | 72.3 |
